# Laboratory results reported in PubChem BioAssay (EPA / NIEHS).
# Calls of active or inactive are those of the source. How the source made its calls: active means hit-call score of the fitted dose curve at least 0.9, where 1 is the maximum; inconclusive means response in the unintended direction; inactive means score below 0.9.
# Biological target: Estrogen receptor beta (Homo sapiens) (UniProt Q92731)
# Experiment: OT_ER_ERbERb_1440: Odyssey Thera (OT) 24-hour HEK293T Protein-Complementation Assay for Estrogen Receptor-beta/-beta Homodimer (AID 2283380);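 further: scored as signal increase over DMSO baseline for both agonists and antagonists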
# Method: OT_ER_ERbERb_1440 is a cell-based assay that uses HEK293T, a human kidney cell line, with measurements taken at 24 hours after chemical dosing in a 384-well plate.OT_ER_ERbERb_1440 is one of one assay component(s) measured or calculated from the OT_ER_ERbERb_1440 assay. It is designed to make measurements of protein fragment complementation, a form of binding reporter, as detected with fluorescence intensity signals by Protein-fragment Complementation technology.Data from the assay component OT_ER_ERbERb_1440 was analyzed into 1 assay endpoint. This assay endpoint, OT_ER_ERbERb_1440, was analyzed in the positive analysis fitting direction relative to DMSO as the negative control and baseline of activity. Using a type of binding reporter, measures of receptor for gain-of-signal activity can be used to understand the binding at the pathway-level as they relate to the gene ESR2. Furthermore, this assay endpoint can be referred to as a primary readout, because the performed assay has only produced 1 assay endpoint. To generalize the intended target to other relatable targets, this assay endpoint is annotated to the nuclear receptor intended target family, where the subfamily is steroidal.
# Protein-fragment complementation assay, or PCA, is a method for the identification and quantification of protein-protein interactions. In the PCA, the proteins of interest ("bait" and "prey") are each covalently linked to fragments of a third protein (e.g. DHFR, which acts as a "reporter"). Interaction between the bait and the prey proteins brings the fragments of the reporter protein in close proximity to allow them to form a functional reporter protein whose activity can be measured. The OT ER beta / ER beta assay is a homodimer PCA of the ligand binding domain (LBD; amino acids 310-547) of human ER beta stably expressed in HEK293T cells. […] Cells are fixed in 4 percent formaldehyde and stained with Draq5 (BioStatus) to identify cells prior to signal detection. Fluorescent signal in the basal state of the assay is very low and is primarily punctuate and cytoplasmic. Modulation of this assay is quantified as an increase in mean fluorescence intensity in the nucleus (for agonists) or in the nucleus and cytoplasm (antagonists) relative to vehicle controls, and can be quantified on a high content imaging device or a laser scanning cytometer. The latter instrument is favored for this assay because of the rapid mode of data acquisition, the ability to acquire data from the entire cell population in a well (as opposed to a fraction of the well on the high content devices) and the larger dynamic range typically achieved with this instrument. To assess sensitivity of the ER beta/ER beta LBD assay to ligand, cells were treated with the ER agonist 17- beta-estradiol (E2) in 10-point concentration- response format for 24 hours and monitored response on a laser scanning plate cytometer (Acumen eX3; TTP Lab Tech).
# Chain of Estrogen receptor beta (Homo sapiens) (Q92731 whole entry, looked up): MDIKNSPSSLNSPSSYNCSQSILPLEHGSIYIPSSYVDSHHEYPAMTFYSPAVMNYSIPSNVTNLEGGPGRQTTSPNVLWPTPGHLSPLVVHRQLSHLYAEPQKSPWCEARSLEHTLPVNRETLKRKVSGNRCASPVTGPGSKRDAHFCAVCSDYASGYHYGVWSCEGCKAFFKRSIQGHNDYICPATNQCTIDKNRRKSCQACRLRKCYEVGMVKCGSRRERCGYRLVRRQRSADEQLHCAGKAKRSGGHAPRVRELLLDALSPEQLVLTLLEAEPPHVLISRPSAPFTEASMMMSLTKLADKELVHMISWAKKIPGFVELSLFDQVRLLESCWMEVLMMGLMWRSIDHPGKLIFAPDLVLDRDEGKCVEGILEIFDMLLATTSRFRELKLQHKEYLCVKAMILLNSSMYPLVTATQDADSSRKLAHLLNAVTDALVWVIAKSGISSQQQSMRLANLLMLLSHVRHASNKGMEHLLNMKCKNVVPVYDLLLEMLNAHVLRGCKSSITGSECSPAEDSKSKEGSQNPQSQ
Structure (SMILES),outcome,AC50
COc1cc2c(c(OC)c1OC)-c1ccc(OC)c(=O)cc1[C@@H](NC(C)=O)CC2,inactive,–
O=C(NO)C1(NS(=O)(=O)c2ccc(Oc3ccc(F)cc3)cc2)CCOCC1,inactive,–
CCCCCCCC/C=C\CCCCCCCC(=O)OC[C@@H](O)[C@H]1OC[C@H](O)[C@H]1O,inactive,–
c1ccc2c(c1)-c1cccc3c1c-2cc1ccccc13,inactive,–
OCC(CO)(CO)CO,inactive,–
CCc1cccc(CC)c1N,inactive,–
CCc1ccc(O)c(C(C)(C)C)c1,inactive,–
Cc1nccn1-c1ccc(Sc2cccc(C3(C(N)=O)CCOCC3)c2)cc1,–,31.9 µM (active)
CC(C)CC(C)O (stereo not given),inactive,–
CC(C)c1nnc2ccc(-c3ocnc3-c3cc(F)ccc3F)cn12,inactive,–
NNC(=O)c1ccncc1,inactive,–
NC(=O)NN=Cc1ccc([N+](=O)[O-])o1,inactive,–
O=C1CN(N=Cc2ccc([N+](=O)[O-])o2)C(=O)N1,inactive,–
CC(C)CCCCCCOC(=O)C1CCCCC1C(=O)OCCCCCCC(C)C (stereo not given),inactive,–
c1ccc2cc3ccccc3cc2c1,inactive,–
NC(=O)N1c2ccccc2C=Cc2ccccc21,inactive,–
CCCOc1ccc(S(=O)(=O)N2CCN(CC)CC2)cc1-c1nc2c(CC)n(Cc3ccccn3)nc2c(=O)[nH]1,inactive,–
CC[C@H](C)C(=O)O[C@H]1C[C@H](O)C=C2C=C[C@H](C)[C@H](CC[C@@H](O)C[C@@H](O)CC(=O)O)[C@H]21,inactive,–
OC[C@H]1O[C@@](CO)(O[C@H]2O[C@H](CO)[C@@H](O)[C@H](O)[C@H]2O)[C@@H](O)[C@@H]1O,inactive,–
Cn1cc[nH]c1=S,inactive,–

Structure (SMILES),outcome,AC50
O=C(O)c1cccc(C[C@@H]2COc3ccc(OCc4nc5cc(F)ccc5s4)cc3[C@@H]2O)c1,inactive,–
COCc1nnc(-c2ccc[n+]([O-])c2)n1-c1c(Cl)c(Cl)cc2[nH]c(=O)c(=O)[nH]c12,inactive,–
CNC(C)=O,inactive,–
CCCCCCCCCC,inactive,–
NC(N)=O,inactive,–
CCCc1ccccc1,inactive,–
NC(=O)N(O)[C@@H]1COc2cc(OCc3ccccc3)ccc21,inactive,–
O=C(O)c1ccc2c(c1)nc(C(=O)NC1CCN(C3CC3)CC1)n2Cc1cc(-c2ccc(Cl)s2)on1,inactive,–
O=C(O)CO,inactive,–
Cc1ccc(S(=O)(=O)NC(=O)NN2CCCCCC2)cc1,inactive,–
CCN(CC)C(=S)SSC(=S)N(CC)CC,inactive,–
OC[C@H]1O[C@@H]2O[C@H]3[C@H](O)[C@@H](O)[C@@H](O[C@H]4[C@H](O)[C@@H](O)[C@@H](O[C@H]5[C@H](O)[C@@H](O)[C@@H](O[C@H]6[C@H](O)[C@@H](O)[C@@H](O[C@H]7[C@H](O)[C@@H](O)[C@@H](O[C@H]1[C@H](O)[C@H]2O)O[C@@H]7CO)O[C@@H]6CO)O[C@@H]5CO)O[C@@H]4CO)O[C@@H]3CO,inactive,–
c1ccc(C(O[C@@H]2CCCN(CCc3ccc4c(c3)OCO4)C2)c2ccccc2)cc1,–,38.5 µM (active)
CCCCC(CC)C(=O)OCCOCCOCCOC(=O)C(CC)CCCC (stereo not given),inactive,–
CCCCCCCCCCCCCCO,inactive,–
CCCCCCCCCCCCCCCCOS(=O)(=O)O,inactive,–
CCCCCCCC1CCC(=O)O1 (stereo not given),inactive,–
OCCOCCOCCO,inactive,–
OC(Cn1cncn1)(Cn1cncn1)c1ccc(F)cc1F,inactive,–
O=S1(=O)CCCO1,–,17.5 µM (active)
